Rows were chosen to be rich in hits. Some 3.7% of all compounds tested hit in one or more screens of this group.
Rv3671c inh = Rv3671c (M. tuberculosis) protease inhibition; inhibition, % at 5.96 µM; P9WHR9; 320,000 tested, 0.048% active; in the data active = inhibition above about 38%;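 note: extracellular domain of Rv3671c used as enzyme; 0% = enzyme with DMSO and 100% = no enzyme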
Mtb bLac sens = beta-lactam sensitization of Mtb H37Rv; M. tuberculosis H37Rv growth with meropenem, percent inhibition; inhibition, % at 25 µM; 330,000 tested, 0.27% active; call rule not given here;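 note: growth measured after seven days incubation then overnight dye step; 0% = bacteria only wells and 100% = bacteria with antibiotic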
FBA Mtb inh = inhibits M. tuberculosis FBA enzyme | P9WQA3 | purified M. tuberculosis FBA, fluorescence read-out | inhibition, % at 1 µM | 360,000 tested, 2.3% active | AID 588726; in the data active = inhibition above about 27%;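 note: 0% = vehicle and 100% = reference inhibitor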
Target sequence (P9WQA3 whole entry, looked up): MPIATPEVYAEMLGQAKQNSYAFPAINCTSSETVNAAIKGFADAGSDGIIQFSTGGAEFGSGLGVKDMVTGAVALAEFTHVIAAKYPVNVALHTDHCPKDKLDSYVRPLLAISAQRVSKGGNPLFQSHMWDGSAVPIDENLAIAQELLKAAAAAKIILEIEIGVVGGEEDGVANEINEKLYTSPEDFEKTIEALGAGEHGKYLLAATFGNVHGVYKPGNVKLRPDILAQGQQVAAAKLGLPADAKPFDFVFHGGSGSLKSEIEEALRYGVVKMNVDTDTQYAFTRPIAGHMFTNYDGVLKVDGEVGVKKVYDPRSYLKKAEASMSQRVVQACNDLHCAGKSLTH
FadD28 binding = M. tuberculosis FadD28 bisubstrate binding inhibition; inhibition, % at 12.5 µM; 360,000 tested, 0.22% active; FadD28 bisubstrate probe binding, fluorescence polarization; in the data active = inhibition above about 8.5%, passing the limit was not always enough; inconclusive = no clear call, values can overlap the other calls
GDH-TPI inh = inhibits GDH-TPI coupling enzymes, artifact for Mtb FBA screen; GDH-TPI coupled enzyme counterscreen, NADH absorbance; 360,000 tested, 1.2% active; AID 588335; inhibition, % at 4.8 µM; in the data active = inhibition above about 30%;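 note: 0% = DMSO wells and 100% = wells lacking the enzyme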
Mtb UGM inh = blocks M. tuberculosis UGM enzyme. inhibition, % at 10 µM. AID 504406. 320,000 tested, 0.06% active. purified UGM, fluorescence polarization probe displacement. P9WIQ1; in the data active = inhibition above about 10%, passing the limit was not always enough; inconclusive = no clear call, values can overlap the other calls
Starred values were filed as active, the others as inactive; ? = inconclusive; . = not tested or not shown; + = active, no number.

SMILES | Rv3671c inh | Mtb bLac sens | FBA Mtb inh | FadD28 binding | GDH-TPI inh | Mtb UGM inh
Cc1ccc(/C=N/N=C/c2ccc(C)s2)s1 | -2 | -2 | 1 | 0 | 18 | 1
Cc1cccc(C2=NN(c3ccccc3)[C@H](CO)[C@H]2c2ccccc2)c1 | . | . | 59* | 1 | -9 | .
O=C(COc1ccc(F)cc1)NNC(=O)Cn1ccc(C(F)(F)F)n1 | -7 | -8 | 3 | . | -3 | 7
O=c1oc2cc(O[C@@H]3OC[C@@H](O)[C@H](O)[C@H]3O)ccc2c2ccccc12 | 3 | 1 | 71* | -1 | 15 | 2
COc1ccc(Cn2c(=O)[nH]c3cc(C(=O)NCCCOC(C)C)ccc3c2=O)cc1 | 1 | 0 | -1 | -2 | 10 | 0
O=C(NN1C(=O)/C(=C/c2ccc(O)cc2)SC1=S)c1cccc(O)c1 | -55 | 10 | -13 | 19* | 7 | -16
CCOc1cc(/C=C2\NC(=O)NC2=O)cc([N+](=O)[O-])c1O | 10 | -3 | -4 | 2 | 32* | -1
O=C(CSc1nc(O)cc(=O)n1-c1ccccc1)Nc1nc2ccccc2s1 | -98 | -5 | 0 | 13* | -1 | 4
Cc1cc2nc(-c3ccc[nH]c3=O)[nH]c2cc1C | -18 | 8 | + | -3 | 26 | 1
COc1cc(CNc2ncnc3c2ncn3[C@H]2CN(Cc3cc(OC)c(OC)c(OC)c3)C[C@@H](CO)O2)cc(OC)c1OC | . | . | 4 | 1 | 0 | .
COc1ccc2oc(C(=O)OCC(=O)N3CCN(c4ccccc4)CC3)c(C)c2c1 | -5 | -4 | 5 | -1 | -10 | 1
COc1ccccc1N1CCN(C(=O)c2cc3c(=O)n4ccccc4nc3s2)CC1 | 1 | 17 | 9 | -3 | 21 | -1
CCOCCC(=O)Nc1ccc2c(c1)c(=O)n(C)n2Cc1cccc(C(F)(F)F)c1 | . | . | 177* | -2 | 10 | .
O=c1[nH]c(=O)n(C2OC(CO)C(O)C2O)cc1N1CCOCC1 (configuration not stated) | . | . | -1 | -2 | -2 | .
Cc1cc(NC(=O)c2ccco2)sc1C | -6 | 6 | 0 | -3 | 4 | -2
COc1cccc(-c2cc(CNC(=O)[C@H]3O[C@@H](n4cnc5c(N)ncnc54)[C@H](O)[C@@H]3O)no2)c1 | . | . | -3 | -9 | . | .
O=C(N/N=C/c1c[nH]c2ccccc12)c1ccccc1Cl | . | -5 | -2 | 5 | 14 | 4
Cc1ccc(/C=C2\SC(=S)N(/N=C/c3cc([N+](=O)[O-])ccc3O)C2=O)o1 | 18 | 6 | -22 | 26* | 24 | 4
CCNc1cc2oc(=O)c(CN3CCOCC3)c(C)c2cc1C | 1 | -9 | + | -4 | 20 | 0
COc1ccc(-c2cc(CCC(=O)N3CCN(c4cc(C)ccc4C)CC3)[nH]n2)cc1 | . | . | 0 | 0 | 1 | .
COc1ccc(C(=O)N2CCC2(C)C(=O)NC(C)C)c(OC)c1 (configuration not stated) | . | . | 3 | 0 | -5 | .
Cc1cc(C)c2nc(N3CCOCC3)c(C#N)cc2c1 | 5 | 5 | 16 | 0 | 7 | 0
Cc1ccc(-c2cn3cccnc3n2)cc1NC(=O)c1ccc(Br)o1 | 0 | 97 | + | 0 | 41* | 1
COCCNC(=O)c1cc2c(=O)n3cccc(C)c3nc2n(Cc2ccncc2)c1=N | -3 | -3 | + | -1 | 12 | 3
O=C(COc1ccc2c3c(c(=O)oc2c1)CCC3)NC(Cc1ccc(Cl)cc1)C(=O)O (configuration not stated) | -5 | -4 | 21 | -5 | 12 | 2
SMILES | Rv3671c inh | Mtb bLac sens | FBA Mtb inh | FadD28 binding | GDH-TPI inh | Mtb UGM inh
CN1CCN(c2ccc(-c3cccc4nccn34)cn2)CC1 | . | . | + | -1 | 30 | .
COc1cccc(C(O)c2nc(-c3cccc(CO)c3)cs2)c1 (configuration not stated) | . | . | -2 | -4 | -4 | .
Cn1c(=O)c2c(ncn2CC(=O)N/N=C/C=C/c2ccco2)n(C)c1=O | 4 | -7 | -2 | 0 | 32* | -3
COc1ccccc1CCC(=O)Nc1ccc2c(c1)CN(Cc1ccc(C)o1)CC2 | -2 | 28 | 3 | -3 | 18 | 3
Cc1cccc(C)c1-n1c(C)cc(/C=C2\NC(=O)NC2=O)c1C | -1 | 66 | 4 | 1 | 33* | 0
Cc1c(OCC(=O)N2CCC(C(=O)O)CC2)ccc2c1oc(=O)c1ccccc12 | 1 | -6 | 142* | -6 | 11 | -3
O=C(NN=Cc1ccccc1C(=O)O)c1ccc(NS(=O)(=O)c2cccs2)cc1 | 5 | 5 | -1 | -1 | 37* | 2
Cc1c(CC(=O)O)c(=O)oc2cc(OCc3nn[nH]n3)ccc12 | -1 | -7 | + | -1 | 11 | -2
c1ccc(CN=C(NCc2ccccc2)NCc2ccccc2)cc1 | . | . | 1 | -1 | 10 | .
O=C(COC(=O)[C@@H]1CC(O)CN1S(=O)(=O)c1ccccc1[N+](=O)[O-])c1ccccc1 (some centres not stated) | 4 | 1 | -4 | -3 | 3 | 4
CCOc1ccc(-n2cnnn2)cc1S(=O)(=O)NCc1ccccc1 | 2 | -3 | -1 | -2 | -2 | -1
Oc1ccccc1C=NNC(=S)NN=Cc1ccccc1O | . | . | -2 | 0 | 45* | .
O=C(CN1C(=O)/C(=C/c2ccco2)SC1=S)Nc1ccc(O)c(C(=O)O)c1 | -4 | 2 | 5 | 36* | 12 | 1
Cc1ccc(-c2[nH]c(-c3ccc(C(=O)O)cc3)nc2-c2ccccc2)cc1 | 11 | 4 | + | ? | 17 | 4
Cc1ccc(-c2cn3cccnc3n2)cc1 | -3 | 2 | + | -4 | 7 | -1
Cc1nnc(N/N=C/c2cccc(OCc3ccc(Cl)c(Cl)c3)c2)n1N | -68 | 100 | -1 | -9 | 10 | -1
COCCNC(=S)N/N=C/c1ccc(-c2ccc([N+](=O)[O-])cc2)o1 | -1 | -8 | -8 | 0 | 32* | -1
C=CCn1c(=O)[nH]c(=O)c2c(N)c(C(=O)c3ccc(OC)cc3)sc21 | . | . | 1 | 0 | 30 | .
Cc1onc(-c2ccccc2)c1C(=O)N1CCC(C)(C(=O)NS(=O)(=O)C2CC2)C1 (configuration not stated) | . | . | -2 | -3 | 4 | .
CC(=O)Nc1ccc(-c2ccnc3c2CC(C)(C(=O)NCCc2ccccc2)O3)cc1 (configuration not stated) | . | . | 13 | -1 | 12 | .
Cc1ccc(C)n1-c1nccc(-c2cccs2)n1 | 6 | 7 | 161* | 1 | -5 | 0
Cc1c(C)c2ccc(O)c(CN3CCN(C)CC3)c2oc1=O | . | 1 | + | -1 | 14 | -1
Cc1ccccc1CC1(CO)CCCN(C(=O)c2ccoc2)C1 (configuration not stated) | . | . | -2 | -4 | 5 | .
CCc1cccc(C)c1NC(=O)CCNC(=O)c1cccc(C)c1 | 0 | -3 | 0 | . | -4 | 1
O=[N+]([O-])c1c(O)c(Cl)cc(Cl)c1Cl (tested in a mixture with another compound) | . | . | -2 | 0 | 7 | .
